# Assay results as given in PubChem BioAssay (NCI).
# About 83,000 compounds went through this panel and 20% of them were active in at least one assay; those are over-represented in the sample as a whole.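 Negative percent growth values reflect cell death: -40 means 40% of the cells present at the start died, and -100 means all died.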 Values without a mark were called inactive. Active and inactive are the calls of the source. Rule for the calls: active = growth percent below 10; inactive = the rest.
# Tested on: OVCAR-3 ovarian
# Test: NCI-60 one-dose screen, 48 h (100 = growth as untreated, 0 = no growth, -100 = all killed)
# Settings: 10 µM unless noted
row,Structure (SMILES),growth
1,O=c1oc2ccccc2cc1-c1nn(-c2ccccc2)cc1/C=N/Nc1nc(-c2ccccc2)c(N=Nc2ccccc2)s1,57.1%
2,COc1cc(/C=C2\CN(S(=O)(=O)c3ccc(C)cc3)C/C(=C\c3cc(CN4CCCC4)c(O)c(OC)c3)C2=O)cc(CN2CCCC2)c1O,-27.8% (active)
3,Nc1ccc(Cl)c2c(=O)c3ccccc3[nH]c12,75.2%
4,COC(=O)c1sc(-c2ccc(C)cc2)cc1O,99.6%
5,CCOC(=O)CSc1nc2sc3c(c2c(=O)n1-c1ccccc1)CCCCC3,93.5%
6,O=C1NCCS(=O)(=O)/C1=C\C=C\c1cccc(C(F)(F)F)c1,22.2%
7,COc1cc(/C=C2\C(=O)N(CCOc3cc(O)c4c(=O)cc(-c5ccccc5)oc4c3)c3ccccc32)cc(OC)c1O,55%
8,CNC1=C([N+](=O)[O-])C(c2ccc(OC)cc2)C(C#N)=C(c2ccc[nH]2)O1 (stereo not drawn),107%
9,COc1cccc2cc(N(C)c3ncnc4ccccc34)ccc12,6.13% (active)
10,Cc1[nH]c(C(=O)Nc2ccc(C(N)=O)cc2OC(C)C)c(Cl)c1Cl,105%
11,Nc1nc(N)c2c(n1)NC(c1cccc(Nc3ccnc4cc(C(F)(F)F)ccc34)c1)CC(c1ccc(Cl)cc1)=N2 (stereo not drawn),26.6%
12,COC1=C(OC)C(=O)C(CCCCCCCCCCO)=C(C)C1=O,69%
13,O=C1c2c(c3c4cccnc4[nH]c3c3ccc4ccccc4c23)C(=O)N1O,14.4%
14,CCN1CCN(C(=O)[C@]23CC[C@@H](C)[C@H](C)[C@@H]2C2=CC[C@@H]4[C@@]5(C)C/C(=C/c6ccncc6)C(=O)C(C)(C)[C@@H]5CC[C@@]4(C)[C@]2(C)CC3)CC1,11.2%
15,C=CC(=O)Nc1ccc2ncnc(Nc3cccc(NS(=O)(=O)CCC)c3Cl)c2c1,12.7%
16,COc1ccccc1/C=C/C1=C(C)CCC(c2ccccc2OC)C1C (stereo not drawn),-21.6% (active)
17,CN(C)CCOc1nc2c3cc([N+](=O)[O-])ccc3nn2c2ccccc12,63.7%
18,COc1ccc(-c2nc(SCCC(C)C)nc(N/N=C(/C)c3ccc(N)cc3)c2C#N)cc1,99.2%
19,O=C(c1ccccc1)[C@@H](c1ccccc1)[C@]1(O)C(=O)Nc2ccccc21,94.2%
20,CCOC(=O)C1=C(c2ccccc2)N=C2SC=C(c3cccc([N+](=O)[O-])c3)N2C1c1ccc(O)cc1 (stereo not drawn),101%
21,Cn1nc(-c2ccc(Cl)cc2)nc2c(=O)n(C)c(=O)nc1-2,-40.2% (active)
22,COC1CC(O)C2=C(CC3C(/C(C)=C\CC=C(C)C)CCC3(C)O2)C1=O (stereo not drawn),109%
23,COc1cc(C(=O)/C=C/c2c(-c3cccs3)nc3sc(C)cn23)cc(OC)c1OC,-8.57% (active)
24,CSc1nc(N)c2c(n1)NC(c1ccccc1)C1CCc3ccccc3C1=N2 (stereo not drawn),43.9%
25,COC(=O)c1c(C)nc(C)c2c1C(=O)C(Br)=C(NCCCCO)C2=O,1.87% (active)
26,COc1ccc(S(=O)(=O)Oc2ccc(-c3sc4cc(OS(=O)(=O)c5ccc(OC)cc5)ccc4c3C(=O)c3ccc(OCCN4CCCCC4)cc3)cc2)cc1,100%
27,C=C(c1ccc(C(=O)O)c(F)c1)c1cc2c(cc1C)C(C)(C)C=CC2(C)C,92.5%
28,COc1cc(C2=Nc3c(N)nc(N)nc3NC(c3cccc(Nc4ccnc5cc(C(F)(F)F)ccc45)c3)C2)cc(OC)c1OC (stereo not drawn),83.5%
